Screening results from PubChem BioAssay.
Rows were chosen to be rich in hits. Some 9.2% of all compounds tested hit in one or more screens of this group.
FLuc counter = qHTS profiling assay for firefly luciferase inhibitor/activator using purifed enzyme and Km concentrations of substrates (counterscreen for miR-21 project) | Luciferin 4-monooxygenase (Photinus pyralis), P08659 | purified FLuc, Km substrates, luminescence inhibition | Potency, µM (doses to about 57.5 µM), without a hit: at the top dose activity change, negative = inhibition, actives largely listed as inhibitors | hit rate 6.9% among 360,000 | AID 588342, 2011;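 also: plate controls were vehicle for no effect and reference inhibitor for full effect; nearly all actives have a fitted effect of over 55% in size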
Target sequence (P08659 whole entry, looked up): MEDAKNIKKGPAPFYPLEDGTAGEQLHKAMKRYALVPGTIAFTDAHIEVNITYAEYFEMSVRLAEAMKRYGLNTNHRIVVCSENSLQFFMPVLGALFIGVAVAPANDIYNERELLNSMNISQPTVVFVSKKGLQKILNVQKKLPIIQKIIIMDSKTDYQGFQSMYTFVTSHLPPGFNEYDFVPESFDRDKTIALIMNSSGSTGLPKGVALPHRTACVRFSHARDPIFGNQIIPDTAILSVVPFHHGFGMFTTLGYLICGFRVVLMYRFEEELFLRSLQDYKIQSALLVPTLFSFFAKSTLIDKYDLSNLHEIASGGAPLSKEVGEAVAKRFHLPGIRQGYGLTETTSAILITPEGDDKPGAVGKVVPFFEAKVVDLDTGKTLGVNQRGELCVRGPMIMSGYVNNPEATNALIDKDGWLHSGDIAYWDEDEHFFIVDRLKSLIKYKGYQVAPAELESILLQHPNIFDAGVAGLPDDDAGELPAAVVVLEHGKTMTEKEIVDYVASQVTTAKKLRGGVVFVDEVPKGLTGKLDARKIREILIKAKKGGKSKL
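Purified P. pyralis luciferase, 10 nM final, with Km-level 10 uM D-luciferin and 10 uM ATP in 50 mM Tris acetate pH 7.5, 10 mM Mg acetate, 0.01% Tween-20, 0.05% BSA; 6-point qHTS titration about 60 µM downward; luminescence read.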
ELG1 genotoxic = qHTS screen for small molecules that induce genotoxicity in human embryonic kidney (HEK293T) cells expressing luciferase-tagged ELG1. HEK293T ELG1-luciferase reporter, luminescence, 16 h. Potency, µM (doses to about 46 µM), for the others: top-dose activity change, positive = activation, most hits filed as activators. hit rate 1.3% among 330,000. AID 504466, 2011; also: % of control where 0% means no effect; nearly all actives have a fitted effect of over 60% in size
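Quantitative HTS format in 1536-well plates. HEK293T ELG1-luciferase reporter cells receive test compound and are incubated 16 hr at 37 °C, 5% CO2; ONE-Glo added, 30 min room temperature, then luminescence read.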
ELG1 DNA repair = qHTS screen for small molecules that inhibit ELG1-dependent DNA repair in human embryonic kidney (HEK293T) cells expressing luciferase-tagged ELG1; HEK293T ELG1-luciferase reporter, luminescence, 16 h; DNA damage induced by 5-fluorouridine; Potency, µM (highest dose often 46.1 µM), for the others: at the top dose activity change, negative = inhibition, most hits filed as inhibitors; hit rate 2.3% among 330,000; AID 504467, 2011; also: % is scaled to controls: 0 for no effect and ±100 for the full control effect; nearly all actives have a fitted effect of over 55% in size
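Quantitative HTS, concentration-response format. 2,000 cells/well co-treated with 5-fluorouridine and compound, 16 hr in 5% CO2 at 37 °C; ONE-Glo luminescence read after 30 min.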
SMN2 splice up = qHTS Assay for Enhancers of SMN2 Splice Variant Expression; HEK293 SMN2-luciferase splicing reporter, luminescence, 30-36 h; Potency, µM (titrated, usually from 46.1 µM), without a hit: top-dose activity change, positive = activation, most hits filed as activators; hit rate 2.8% among 210,000; AID 1458, 2008; also: % of control where 0% means no effect; nearly all actives have a fitted effect of over 55% in size
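HEK293 cells carry an SMN2 […]–luciferase reporter in which exon 7 inclusion puts luciferase in frame. Cells were plated 10-12 h before compound addition, then incubated 30-36 h at 37C. ONE-Glo luminescence was read; sodium butyrate at 4.5 mM final served as control.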
Rab9 prom act = qHTS Assay for Rab9 Promoter Activators; Potency, µM (titrated, usually from 9.22 µM), inactives show at the top dose activation, negative = inhibition, hits mostly activators; hit rate 2.8% among 320,000; Huh7 Rab9 promoter-luciferase reporter, luminescence, 24 h; also: % of control where 0% means no effect; nearly all actives have a fitted effect of over 60% in size
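Cells were plated at 1500 per well in reduced-serum medium with 10% FBS and left 2 h. Compound in DMSO was then added for 24 h at 37 °C. Reporter signal was read by luminescence after 10 min with luciferase detection reagent.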
NPC1 prom act = qHTS Assay for NPC1 Promoter Activators. Huh7 NPC1 promoter luciferase reporter, 24 h. Potency, µM (series often up to 9.22 µM), inactives show top-dose activation, actives largely listed as activators. hit rate 2.4% among 320,000. AID 485313, 2010; also: % of control where 0% means no effect; nearly all actives have a fitted effect of over 60% in size
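Readout is luciferase luminescence, reflecting NPC1 promoter activation in stably transfected Huh7 cells after 24 h compound exposure at 37 °C in reduced-serum medium with 10% FBS.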
* hit, by the source's call; ? = inconclusive; nt = no result given; [ ] = another dose, or the depositor's remark. Calls follow the shape of the dose curve; as a rule, active = well fitted curve in the direction sought with a large enough effect; inconclusive = small, poorly fitted or top-dose-only effect, or another doubt; inactive = no such curve, though single readings can be large; an effect the other way counts as inactive or inconclusive. Potency is read from the fitted curve at half-maximal effect.

SMILES	FLuc counter	ELG1 genotoxic	ELG1 DNA repair	SMN2 splice up	Rab9 prom act	NPC1 prom act
OCc1cn(-c2ccccc2)nc1-c1ccc(Br)cc1	17µM*	?	?	nt	?	?
COc1ccccc1NC(CC(=O)c1ccccc1)C(=O)OCC(=O)c1ccc(C)c(C)c1 (centres undefined)	3µM*	2.1µM*	?	8.9µM*	19%	16%
CC(NC(=O)Cn1c(NCCO)nc2ccccc21)C1CC2CCC1C2 (centres undefined)	-1%	-5%	19%	-5%	4%	-4%
CCOc1ccc(NC(=O)c2ccc(CNc3c(N4CCCC4)c(=O)c3=O)cc2)cc1	13µM*	4%	13%	nt	6%	-4%
Cc1cccc(-c2nc3scc(CCNC(=O)c4ccc(Br)o4)n3n2)c1	-6%	nt	nt	nt	nt	nt
O=C(Nc1ccc(N2CCN(C(=O)c3ccco3)CC2)cc1)c1ccc2c(c1)OCO2	0%	7%	18µM*	-39%	-1%	2%
Cn1cccc1/C=N/NC(=O)c1ccccn1	13µM*	?	?	nt	3.5µM*	?
CNC(=O)CN1C(=O)COc2ccc(S(=O)(=O)N3CCC(C)CC3)cc21	-3%	nt	nt	-5%	nt	nt
O=C(NCCc1ccccc1)/C(=N\O)c1ccccc1	15µM*	?	?	?	4µM*	3.2µM*
COC(=O)c1ccccc1Oc1ccc(NC(=O)c2ccco2)cc1	?	4%	24%	nt	1%	13%
Cc1cc(/C=C(/C#N)C(=O)Nc2ccccc2)c(C)n1-c1cccnc1	1.5µM*	1%	?	1%	4µM*	?
Cc1ccc(OC(=O)c2cc(=O)c3ccccc3o2)cc1	0%	1%	10%	3%	1%	-1%
CCn1c(C)nc2cc(C(=O)N/N=C/c3ccccc3)ccc21	21µM*	9.2µM*	?	18µM*	3.5µM*	3.2µM*
COC(=O)c1ccc(COc2ccc3ccc(=O)oc3c2)o1	-19%	11%	?	nt	19%	14%
CCOc1ccc(OCCC(=O)N(CC)CC(=O)NCc2ccc(Cl)cc2)cc1	?	-3%	-5%	nt	0%	-2%
Nc1ccc(-c2nc3ccccc3o2)cc1	6.7µM*	?	?	nt	?	?
CC(C)CC(=O)Nc1ccc(-c2cn3cccnc3n2)cc1	15µM*	?	?	nt	28%	?
CC(=O)NNc1nc2ccccc2s1	3%	-1%	1%	-24%	4%	1%
O=C(Nc1ccn(-c2ccccc2)n1)c1ccc(Cl)cc1	13µM*	10%	?	7%[1.84 µM]	16%	13%
CCc1ccc(CSc2nc(-c3ccccc3F)nc3c2Cc2c(CO)cnc(C)c2O3)cc1	0%	nt	nt	nt	nt	nt
O=C(NCCC1=CCCCC1)C1CCN(S(=O)(=O)c2cccc(C(F)(F)F)c2)CC1	4%	-4%	-15%	nt	-4%	-5%
Cc1c(Cl)cccc1NS(=O)(=O)c1ccc2[nH]cc(C(=O)NC3CCCC3)c(=O)c2c1	?	nt	nt	-7%	nt	nt
CCn1c(C)nc2cc(C(=O)NN=Cc3ccc([N+](=O)[O-])cc3)ccc21	nt	-1%	0%	nt	nt	nt
COc1ccc(OC(=O)c2cc3ccccc3o2)cc1	0.54µM*	1%	0%	29%	-2%	0%
COC(=O)c1cccc(NC(=O)c2ccc3c(c2)C(=O)N(CC2CCCO2)C3=O)c1 (centres undefined)	24µM*	0%	-21%	13%	0%	3%
SMILES	FLuc counter	ELG1 genotoxic	ELG1 DNA repair	SMN2 splice up	Rab9 prom act	NPC1 prom act
Cn1ccc2cc(-c3csc(N4CCC(C(N)=O)CC4)n3)ccc21	12µM*	3%	12%	nt	1.3µM*	2.8µM*
O=C(Nc1ccc(S(=O)(=O)N2CCOCC2)cc1)c1cc(-c2cc(Cl)ccc2O)n[nH]1	6%	-10%	23µM*	nt	-22%	-26%
Fc1cccc(-c2cc3nc4c(c(N5CCC6(CC5)OCCO6)n3n2)CCCC4)c1	15µM*	?	?	11%	0%	-1%
O/N=C\c1ccc(-c2ccccc2)o1	13µM*	15%	?	13µM*	24%	22%
CCOC(=O)/C(=C\C=C1/Sc2cc(OCC)c(OCC)cc2N1CC)C(C)=O	0%	-5%	16µM*	-47%	2%	1%
CCOC(=O)C1(Cc2cccc(OC)c2)CCCN(C(=O)c2ccccc2C)C1 (centres undefined)	27µM*	11%	?	nt	?	?
COc1cccc(N2CCN(C(=O)c3cccn3-c3nnc(N4CCCC4)s3)CC2)c1	-8%	nt	nt	nt	nt	nt
Cc1ccc(C(=O)NCCCc2ccccc2)c(C)c1	8.5µM*	16µM*	?	13µM*	3.5µM*	1.4µM*
CC(=O)N1c2ccc(S(=O)(=O)N(C)CC(=O)Nc3cccc(C)c3)cc2CC1C (centres undefined)	4%	0%[9.26 µM]	0%	nt	-3%	0%
COc1cc(NC(=O)C2CCN(S(=O)(=O)c3ccc4c(c3)oc(=O)n4C)CC2)cc(OC)c1	-11%	nt	nt	-16%	nt	nt
O=C1CN(C(=O)c2ccc(Br)o2)C(c2ccccc2)c2cc(Cl)ccc2N1 (centres undefined)	0%	-9%	21µM*	-4%	-13%	6%
O=C(Nc1nc(-c2ccco2)c(-c2ccco2)s1)C1CC(=O)N(c2ccc3c(c2)OCCO3)C1 (centres undefined)	4%	-19%	?	-8%	-5%	-3%
OCc1cn(-c2ccccc2)nc1-c1cc2ccccc2o1	1.7µM*	?	?	7.9µM*	1.3µM*	2.5µM*
O=C(O)c1cccc(NC(=O)c2cn(-c3ccccc3)nc2-c2cccc(Br)c2)c1	?	0%	16%	nt	-5%	1%
COc1cc(Cl)c(C)cc1Nc1c2c(nc3ccccc13)CCC2	nt	nt	nt	-40%	nt	nt
COc1ccc(/C=N/NC(=O)c2ccc(-c3ccccc3)cc2)cc1O	?	-3%	?	-6%	-5%	1%
O=S(=O)(c1cccs1)N1CCN(CCOc2ccc(Cl)cc2)CC1	nt	-1%	-18%	nt	-18%	-10%
Cc1ccc(C)c(OCC(=O)Nc2ccc(S(=O)(=O)Nc3ncccn3)cc2)c1	1%	1%	10%	nt	-3%	-19%
CC(C)CC1NC(=O)N(Cc2nc3ccccc3s2)C1=O (centres undefined)	-10%	7%	4%	nt	-3%	-2%
O=c1cnc2ccccc2n1Cc1ccc(Br)cc1	27µM*	6%	5%	nt	19%	6%
CCOc1ccc(/C=N/NC(=O)c2cc3c(OC)cc(OC)c(OC)c3[nH]2)cc1	?	-16%	8.2µM*	nt	-5%[1.84 µM]	-6%
COC(=O)c1scc(S(=O)(=O)C(C)C)c1N/N=C(\C#N)C(=O)c1ccc(Cl)cc1	-2%	-18%	13µM*	nt	-2%	-3%
